Screening results as filed in PubChem BioAssay.
Rows were chosen to be rich in hits. Some 28% of all compounds tested hit in one or more screens of this group.
D1 allo mod: allosteric modulators of human D1 dopamine receptor | B-score at 10 µM | HEK293 D1, CRE-luciferase, dopamine EC30 potentiation; actives deviate in either direction | P21728 | 5.9% of 58,000 active;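 active = luminescence count or its row- and column-corrected plate score outside the 99.7% band of the plate's sample wells, on either side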
CYP2C9 act: CYP2C9 (human) activation; P11712; recombinant CYP2C9, luciferin-H conversion, luminescence; stronger effect = higher value; factor 1 = untreated enzyme, 0 = blocked; activation factor at 5 µM; 1.4% of 96,000 active; AID 1024;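 active = activation factor of 2 or more for CYP2C9 at a 5 µM dose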;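 note: 0 = sulfaphenazole-blocked wells and 1 = vehicle-only wells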
DAT uptake mod: modulates human dopamine transporter uptake under cocaine; Q01959; LLC-PK1 hDAT cells, [14C]-dopamine uptake with cocaine IC80; actives deviate in either direction; B-score at 10 µM; 1.3% of 110,000 active; AID 449768;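 active = Z score or B-score, a plate-position-corrected score, falls beyond the plate's 99.7% confidence bounds, in either direction; inactive = both scores lie inside the 99.7% bounds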;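 note: scored against the spread of the other compound wells on the same plate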
CYP2C19 act: increases human CYP2C19 enzyme activity; P33261; recombinant CYP2C19, luciferin-H EGE luminescence; stronger effect = higher value; 0 = fully inhibited enzyme, 1 = untreated enzyme; activation factor at 5 µM; 96,000 tested, under 10 active; AID 1025;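 active = activation factor of at least 2 at 5 µM in the primary screen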;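 note: 0 = wells with 2.5 mM tranylcypromine and 1 = vehicle-only wells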
Target sequence (P33261 whole entry, looked up): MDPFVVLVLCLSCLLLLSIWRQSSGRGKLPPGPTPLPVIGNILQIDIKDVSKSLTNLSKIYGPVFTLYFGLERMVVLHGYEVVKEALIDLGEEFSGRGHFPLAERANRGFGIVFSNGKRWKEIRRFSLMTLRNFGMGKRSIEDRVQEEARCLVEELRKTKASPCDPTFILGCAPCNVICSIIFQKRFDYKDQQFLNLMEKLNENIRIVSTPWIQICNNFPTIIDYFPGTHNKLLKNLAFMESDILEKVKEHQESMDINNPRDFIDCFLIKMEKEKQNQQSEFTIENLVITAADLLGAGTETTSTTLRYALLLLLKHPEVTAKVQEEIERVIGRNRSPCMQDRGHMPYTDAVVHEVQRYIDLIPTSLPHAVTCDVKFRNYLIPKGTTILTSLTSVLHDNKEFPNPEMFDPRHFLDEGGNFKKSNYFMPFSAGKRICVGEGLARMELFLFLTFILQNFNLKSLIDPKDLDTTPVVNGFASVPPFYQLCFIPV
CYP2C9 inh: human CYP2C9 inhibition | AID 777 | 20% of 96,000 active | P11712 | inhibition, % at 5 µM | CYP2C9 Supersomes, luciferin-H conversion, luminescence;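 active = blocking of liver enzyme CYP2C9 beyond about 50% at 5 µM, limit read from the data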
CYP2C19 inhib: human CYP2C19 inhibition. P33261. CYP2C19 Supersomes, luciferin-H EGE luminescence, 30 min. inhibition, % at 5 µM. 21% of 96,000 active. AID 778;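 active = CYP2C19 inhibition above a set limit at 5 µM in the primary screen, cut at about 50% in these data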;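 note: plate controls were negative control wells for no effect and 2.5 mM tranylcypromine positive control for full effect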
* = called active by the depositor; . = no result shown.

SMILES	D1 allo mod	CYP2C9 act	DAT uptake mod	CYP2C19 act	CYP2C9 inh	CYP2C19 inhib
CCOc1ccc2nc(Cl)c(/C=C/C(=O)c3ccco3)cc2c1	.	0.5	-0.39	0.7	53*	33
C=CCc1ccc(OCC(O)COc2ccc(CC=C)cc2OC)c(OC)c1	.	0.1	0.68	0	93*	97*
Cc1ccnc(NS(=O)(=O)c2ccc(NS(=O)(=O)Cc3ccccc3)cc2)n1	-1.5	0.9	0.042	1.1	5	-6
Cc1cccc(Nc2nc(N)nc(CSc3nccn3C)n2)c1	.	0.9	0.94	0.9	12	12
CC(=O)Nc1nc2cc3c(cc2s1)OCO3	-1.3	0.7	-0.0024	0.4	28	64*
O=C(NC1CCCCC1)NC1CCN(C(=S)NCc2ccco2)CC1	.	0.9	-0.64	0.8	13	15
CCN(CCCNC(=O)CCNC(=O)Cn1ccc2ccccc2c1=O)c1ccccc1	-0.19	0.2	0.24	0.3	77*	68*
CCCCCCCC(=O)N/N=C/c1ccc(Br)cc1	.	0.8	0.039	0.2	18	75*
CC1CN(C(=O)c2scc3c2OCCO3)CC(C)O1 (stereo not given)	0.075	1	-1.1	0.9	1	15
O=C(CSc1nnnn1-c1ccccc1)N1CCc2ccccc21	-0.89	1.1	0.02	1.1	-9	-6
CC1(C)CC(=O)c2cc(OCC(=O)NCCN3CCOCC3)ccc2O1	.	0.9	-0.61	0.9	7	13
O=C(CNC(=S)NC(=O)c1ccco1)c1ccccc1	.	1.4	0.0054	0.9	-36	6
CC1=C(C(=O)Nc2ccccc2C)C(c2ccc(C)o2)n2c(s/c(=C/c3ccccc3)c2=O)=N1 (stereo not given)	.	0.6	0.57	1.1	38	-7
CCCCC1C(=O)CC[C@H]2[C@@H]1CC(=O)[C@@H]2C/C=C\CCCC(=O)O (stereo not given in full)	.	.	-0.31	.	.	.
CC(=O)N1N=C(c2ccncc2)OC12CCCC2	.	1	-0.77	0.5	3	48
O=C(OCC#CCSc1nnc(-c2ccncc2)o1)c1cccs1	-0.044	0.2	-0.48	0.2	78*	79*
CSc1cccc(NC(=O)CN(C)S(=O)(=O)c2ccc(C)cc2)c1	-0.017	1.2	1.7	0.5	-18	52*
Cc1c(C(=O)N2CCCCC2)sc(NC(=O)c2ccco2)c1C#N	.	.	0.22	.	.	.
COc1cc2c(cc1NC(=O)/C=C/c1ccccc1)oc1ccccc12	.	0.2	-0.13	0.8	78*	15
O=C(NCc1cccs1)c1ccc(Cl)s1	-0.39	0.9	-0.43	0.5	6	54*
Cn1c(Cc2cccs2)n[nH]c1=S	0.24	1.1	0.11	1	-7	4
Cc1ccc(Oc2ccccc2/C=C/C(=O)O)cc1	.	0.9	0.34	1	5	0
COc1ccc(NC(=O)CSc2nc3ccccc3c(=O)n2CCNC(C)=O)cc1	0.89	0.4	-0.23	0.1	58*	94*
COC(=O)C1=C(C)NC2=C(C(=O)CC(C)(C)C2)C1c1cn(Cc2ccc(Br)cc2)nc1-c1ccccc1 (stereo not given)	.	0.3	0.82	0.7	71*	35
COc1ccc(-n2c(NC(=O)c3ccc(Br)o3)c(C#N)c3nc4ccccc4nc32)cc1	.	0.2	.	1	79*	2
SMILES	D1 allo mod	CYP2C9 act	DAT uptake mod	CYP2C19 act	CYP2C9 inh	CYP2C19 inhib
O=C(c1ccco1)N1CCN(S(=O)(=O)c2cccs2)CC1	0.8	0.7	-0.59	0.1	32	88*
COc1ccc2c(c1OC)C(=O)N(C(C)C(=O)O)C2=O (stereo not given)	-0.9	1	-0.0077	1.1	-4	-8
COc1ccccc1N/C(N)=N/c1nc(CSc2ccc(C)cc2)cc(=O)[nH]1	-1.1	0.4	-0.01	0.4	61*	61*
CCn1ccc(C(=O)Oc2ccc(Cl)cc2)n1	.	0.7	0.29	0.7	30	30
O=C(CSc1nc(Cc2ccccc2)nc2ccccc12)c1ccc2c(c1)OCCO2	.	0.1	-0.14	0.9	89*	8
CS(=O)(=O)N(CC(=O)NC1CCCCCC1)Cc1ccc(Cl)cc1	.	0.8	-0.51	0.8	15	23
CCn1c(SCc2nc(-c3ccccc3)no2)nnc1-c1cccs1	.	0.5	0.72	0.5	52*	51*
N/C(=N\c1nc2ccccc2o1)NC(=O)c1ccc(F)cc1	.	1.4	0.03	0.9	-36	10
